A selection: hits, their analogues and other compounds. The true share with any hit is near 4.1%.
TROY NFkB inh = blocks TROY-dependent signaling in reporter cells; Q293 LMP1-TROYcd NF-kB luciferase reporter, 4 h; inhibition, % at 10 µM; 0.98% of 360,000 active;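 active = compounds whose plate-normalised and pattern-corrected inhibition of the luciferase reporter signal at the single screening dose is 50% or more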
TWEAK-Fn14 inh = inhibitors of TWEAK-Fn14 interaction signaling; 2% of 360,000 active; AID 1159606; inhibition, % at 10 µM; TWEAK-stimulated Fn14 reporter cells, luciferase luminescence, 8 h; in the data active = inhibition above about 50%
EBV LMP1 NFkB = reduces LMP1-driven NF-kappaB luciferase signal. LMP1-induced NF-kappaB luciferase reporter cells, luminescence. inhibition, % at 12.5 µM. 0.69% of 350,000 active; in the data active = inhibition above about 41%
TRPM1 prom inh = reduces MITF-dependent TRPM1 promoter luciferase signal; inhibition, % at 12.5 µM; SK-MEL-5 TRPM1 promoter luciferase, 24 h; 0.83% of 330,000 active;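 active = mean inhibition across replicates of 60% or more, whatever share of single replicates reaches that level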
Peg3 prom inh = Peg3 promoter activity inhibition; inhibition, % at 20 µM; HeLa PEG-Prom luciferase reporter, luminescence, overnight; AID 588405; 1.7% of 360,000 active;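 active = inhibition of at least 50% at 20 µM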
Shn3 inh set2 = reduces Shn3 3'UTR luciferase signal in osteoblasts; Clone20 osteoblast Shn3 3'UTR firefly luciferase, 24 h; inhibition, % at 12.5 µM; 0.52% of 360,000 active; AID 588674;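 active = mean inhibition of at least 75% with every replicate also reaching 75%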
A number is an active result; - = inactive; . = not tested or not shown.

SMILES	TROY NFkB inh	TWEAK-Fn14 inh	EBV LMP1 NFkB	TRPM1 prom inh	Peg3 prom inh	Shn3 inh set2
Cc1ccc(NC2CCCN(C(=O)CCN3CCOCC3)C2)cc1C (centres undefined)	-	-	-	-	-	-
O=[N+]([O-])c1ccc(/C=N/n2cnc3ccccc32)s1	-	54	-	86	-	90
Cn1ncc(Br)c1NC(=O)Nc1ccc(Cl)cc1	-	-	-	-	-	-
CC(C)(C)c1cc(CN2CCN(CCO)CC2)cc(C(C)(C)C)c1O	-	-	-	-	-	-
O=C(COC(=O)C1(c2ccccc2F)CCCC1)N1CCNC1=O	-	-	-	-	-	-
Oc1ccccc1-n1c(-c2ccccc2)ccc1-c1ccccc1	-	-	-	-	57	-
O=C(O)c1ccc(-c2nnc(-c3ccccc3)o2)cc1	-	-	-	-	-	-
Oc1cccc2ccc(/C=C/c3ccccc3Cl)nc12	74	95	-	-	-	-
COc1ccc(C(=O)NCCN2CCOCC2)cc1[N+](=O)[O-]	-	-	80.3	-	-	-
O=C1C=CC(=Nc2ccc3c(c2)Cc2cc(F)ccc2-3)O1	-	56	-	-	-	-
COc1ccc(C=C2CS(=O)(=O)CC(=Cc3ccc(OC)cc3)C2=O)cc1	56	88	91	.	97	-
O=C(Nc1ccc(N2CCN(C(=O)c3cccs3)CC2)cc1)c1ccco1	-	-	-	-	-	-
COc1ncnc2c1NC(=O)CS2	-	-	81.9	-	-	-
Cc1ccc(-c2nnc(NCc3nc4ccccc4[nH]3)c3ccccc23)cc1S(=O)(=O)N(C)C	52	55	-	-	-	-
COc1ccc2sc(N(CCCN(C)C)C(=O)c3ccc(C(=O)c4ccccc4)cc3)nc2c1	-	-	-	-	-	-
Cc1ccc(C(=O)O/N=C(\N)c2ccccn2)c(Cl)c1	86	105	83	.	103	-
O=C(N/N=C/c1ccc2c(c1)OCO2)c1cccs1	-	-	-	-	-	-
Cc1ccc(NC(=O)CSc2nc3nn(-c4ccccc4)c(=O)c-3c3n2CCCCC3)cc1F	-	-	-	-	-	-
Oc1c(Cl)cc(Cl)cc1C1=NNC(c2ccc(Cl)cc2)C1 (centres undefined)	-	-	49	-	-	-
COc1ccc(C(=O)NCCCN2CCOCC2)cc1OC	-	-	-	-	-	-
CC(C)NC(=O)C1(C)CCN1C(=O)c1ccccc1Oc1ccccc1 (centres undefined)	-	-	.	.	-	-
Cc1ccc(NC(=O)c2ccc(=O)[nH]c2)cc1S(=O)(=O)N1CCCCCC1	-	-	-	-	-	-
COc1ccc(C(=O)/C=C/C(=O)N(Cc2ccc(F)cc2)C(C(=O)NC2CCCCC2)c2ccncc2)c(O)c1 (centres undefined)	-	-	-	-	-	-
COc1ccc2nc(NC(=O)c3ccoc3C)sc2c1	-	59	-	-	-	-
COC(=O)c1ccccc1OCCOCCOc1cccc2cccnc12	-	-	-	-	-	-
SMILES	TROY NFkB inh	TWEAK-Fn14 inh	EBV LMP1 NFkB	TRPM1 prom inh	Peg3 prom inh	Shn3 inh set2
COC(=O)[C@H](CC(C)C)NC(=O)Nc1ccc2c(c1)OCCO2	-	66.2	-	-	-	-
O=[N+]([O-])c1ccc(N2CCCC2)nc1N1CCCC1	-	-	-	-	-	.
CC(C)(C)c1ccc(CNC(=O)C2CCCN2C(=O)Nc2ccccc2)cc1 (centres undefined)	-	-	-	-	-	-
Cc1ccc(C(=O)N/C(=C\c2ccc(-c3ccccc3[N+](=O)[O-])o2)C(=O)NCCN(C)C)cc1	-	-	-	77	-	-
CC(C)(C)Cc1nnc(NC(=O)Cc2cccs2)s1	-	-	-	-	-	-
CCOc1ccccc1NC(=O)CSc1nc2nc(-c3cccs3)cc(C(F)(F)F)c2c(=O)[nH]1	62.7	-	-	-	-	-
CCN(CC)S(=O)(=O)c1c(OC)cc(C)c(Cl)c1C	-	-	-	-	-	-
c1ccc(Oc2ncnc3oc(-c4ccccc4)cc23)cc1	-	96	-	-	-	-
O=C(c1cccc(N2CCCC2=O)c1)N1CCN(c2ccccc2)CC1	76.5	-	-	-	-	-
CCn1cc(-c2ccccc2)c(C(=O)O)c1-c1ccc(OC)cc1	-	-	-	-	-	-
COc1ccc(CN2C(=O)CSCC2=O)cc1OC	-	-	-	-	-	-
Cc1cc(C)c(O)c(-c2n[nH]c3c2C(c2cccc(O)c2)N(Cc2ccco2)C3=O)c1 (centres undefined)	60	-	-	-	-	-
C(=C\c1nc(N2CCCC2)c2ccccc2n1)/c1ccccc1	-	-	-	-	103.3	-
O=C1N=C(N2CCC(Cc3ccccc3)CC2)S/C1=C/c1cn[nH]c1-c1ccccc1	-	77	-	-	-	-
O=C(CSc1nnc(NC(=O)C2CC(=O)N(c3ccccc3)C2)s1)NC1CCCC1 (centres undefined)	-	-	-	-	-	-
CC(C)(C)n1nnnc1C(c1ccc(Cl)cc1)N1CCCc2ccccc21 (centres undefined)	-	-	-	-	-	-
COc1ccc(C(=O)Nc2ccc(S(=O)(=O)N3CCc4ccccc43)cc2)cc1	-	80	-	-	-	-
CC(C)c1ccc(/C=C/C(=O)NC(=S)Nc2ccc(CN3CCOCC3)cc2)cc1	71	100	-	-	-	-
CNS(=O)(=O)c1cc(Cl)ccc1Sc1ccccc1C(=O)O	-	-	-	-	-	-
COc1cccc(C2Nc3ccc4ccccc4c3C3=C2C(=O)CCC3)c1O (centres undefined)	-	-	-	64	-	-
Cc1cc(N=Cc2c(O)n(-c3ccc4c(c3)OCO4)c(=O)c3ccccc23)ccn1	-	-	-	75	-	-
Cc1cc2c(cc1C)CSC(c1ccc(O)cc1)SC2	-	55	-	-	-	-
CCN(CC)CCCNC(=S)N1CCN(c2nc(-c3ccc(F)cc3)cs2)CC1	-	-	-	-	71	-
CC(C)(C)NC(=O)C(c1ccc(-c2ccccc2)cc1)N(C[C@H]1CC[C@@H]([C@@H]2CC[C@H](CO)O2)O1)C(=O)c1ccccc1F (some centres undefined)	-	-	-	-	-	-
CC(=O)NNc1ncnc2c1cnn2-c1ccc(C)cc1	-	-	-	-	-	-
O=C(Nc1cccc([N+](=O)[O-])c1)c1cc2ccccc2cc1O	-	82.7	-	-	-	-
CCN(CC(=O)NCc1cccs1)C(=O)c1ccc(-c2ccc(F)cc2)o1	-	80	-	-	-	-

Screens as filed in PubChem.
